# Bioassay records (PubChem BioAssay)
# BoNT-F LC inh = BoNT F light chain protease inhibition | Multiplex microsphere protease cleavage assay, flow cytometry | inhibition, % at 10 µM | hit rate 0.22% among 360,000; in the data active = inhibition above about 35%, passing the limit was not always enough; inconclusive = no clear call, values can overlap the other calls
# Anthrax LF prot = inhibitors of Bacillus anthracis lethal factor protease; P15917; hit rate 0.12% among 360,000; AID 588501; inhibition, % at 10 µM; multiplex microsphere protease cleavage assay, LF
# Target sequence (P15917 whole entry, looked up): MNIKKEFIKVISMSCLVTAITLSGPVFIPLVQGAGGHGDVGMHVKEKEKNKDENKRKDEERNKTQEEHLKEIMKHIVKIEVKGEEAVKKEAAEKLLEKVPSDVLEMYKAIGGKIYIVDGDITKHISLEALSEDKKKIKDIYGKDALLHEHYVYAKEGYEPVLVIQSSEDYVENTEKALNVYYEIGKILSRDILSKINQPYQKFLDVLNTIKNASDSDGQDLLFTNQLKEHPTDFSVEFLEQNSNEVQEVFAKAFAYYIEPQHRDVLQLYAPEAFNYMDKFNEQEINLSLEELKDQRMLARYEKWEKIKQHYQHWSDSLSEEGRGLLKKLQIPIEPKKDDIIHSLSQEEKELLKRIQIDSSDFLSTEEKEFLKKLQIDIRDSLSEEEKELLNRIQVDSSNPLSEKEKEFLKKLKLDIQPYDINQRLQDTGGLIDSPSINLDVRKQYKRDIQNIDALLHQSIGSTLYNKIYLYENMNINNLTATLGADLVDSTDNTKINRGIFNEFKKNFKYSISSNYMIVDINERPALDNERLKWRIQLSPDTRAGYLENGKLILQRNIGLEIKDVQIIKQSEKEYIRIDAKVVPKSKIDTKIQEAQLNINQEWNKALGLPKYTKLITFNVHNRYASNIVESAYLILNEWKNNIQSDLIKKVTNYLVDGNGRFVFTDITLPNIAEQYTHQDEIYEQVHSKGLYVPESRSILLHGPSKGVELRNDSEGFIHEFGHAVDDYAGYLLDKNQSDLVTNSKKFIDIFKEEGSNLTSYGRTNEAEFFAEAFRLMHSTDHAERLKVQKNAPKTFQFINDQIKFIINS
# GDH-TPI inh = inhibits GDH-TPI coupling enzymes, artifact for Mtb FBA screen; GDH-TPI coupled enzyme counterscreen, NADH absorbance; hit rate 1.2% among 360,000; inhibition, % at 4.8 µM; in the data active = inhibition above about 30%
# Mtb FBA inh = inhibits M. tuberculosis FBA enzyme. P9WQA3. purified M. tuberculosis FBA, fluorescence read-out. hit rate 2.3% among 360,000. inhibition, % at 1 µM; in the data active = inhibition above about 27%
# BoNT A protease = blocks Botulinum neurotoxin A light chain protease | multiplex microsphere protease substrate cleavage, flow cytometry | inhibition, % at 10 µM | hit rate 0.17% among 360,000
# Autofluor counter = flagged as autofluorescent in microsphere protease counterscreen; compound autofluorescence counterscreen, microsphere flow cytometry; active compounds read high; fluorescence intensity (concentration not given with the values); hit rate 3.1% among 360,000; in the data active = fluorescence intensity above about 16000; inconclusive = no clear call, values can overlap the other calls
# A number is an active result; - = inactive; ? = inconclusive; . = not tested or not shown; + = active, no number. This is a sample that favours compounds with a hit; in the whole collection about 6.6% have one here. Cut-off read from the data, not from the text of the source, unless noted: active = inhibition above about 30%; inconclusive = no clear call, values can overlap the other calls; inactive = below that.
SMILES,BoNT-F LC inh,Anthrax LF prot,GDH-TPI inh,Mtb FBA inh,BoNT A protease,Autofluor counter
N#C/C(=C(/O)c1ccc(Cl)cc1)c1nc2ccccc2[nH]1,?,-,-,-,-,-
Cc1cc2oc(=O)c3c(c2cc1OC(=O)c1ccco1)CCCC3,-,-,-,-,-,-
COc1ccc(C(=O)OC(C)CN2CCOCC2)cc1OC (stereo unspecified),-,-,-,121,-,-
Nc1nccnc1C(=O)OCC(=O)C12CC3CC(CC(C3)C1)C2,-,-,-,127.2,-,-
CCN1C(=O)S/C(=C/c2ccsc2)C1=O,-,-,39,-,-,-
COc1cccc(N(C(=O)Cn2nnc(-c3ccc(C)cc3)n2)C(C(=O)NC(C)(C)C)c2c[nH]c3ccccc23)c1 (stereo unspecified),-,-,-,-,-,23333
CC(C)(C)C(=O)CN1CCN(C2c3ccccc3-c3ccccc32)CC1,-,-,-,-,-,21967
CCN(CC)c1ccc(/C=N/NS(=O)(=O)c2cccc([N+](=O)[O-])c2)cc1,-,-,-,-,-,-
CC(=O)c1ccc(NC(=O)C(C)Sc2ccccn2)cc1 (stereo unspecified),-,-,-,-,-,-
CCn1c(C)nc2cc(-c3nnc(-c4c(-c5ccccc5)noc4C)o3)ccc21,-,-,-,-,-,16285
COC(=O)[C@]12CCCCC=C1N(CCC1=CCCCC1)C(=O)[C@H](CC(=O)N1CCN(C(=O)C3CC3)CC1)C2,-,-,.,.,-,-
Nc1nc(SCC(=O)Nc2ccc(S(N)(=O)=O)cc2)n[nH]1,-,-,-,-,-,-
O=C(NCCc1ccc(F)cc1)C1CCCO1 (stereo unspecified),-,-,-,-,-,-
COc1ccc2nc(NC(=O)CCN3C(=S)NC(C)(C)CC3C)sc2c1 (stereo unspecified),-,-,-,-,-,-
Cc1cc(OCc2nn[nH]n2)c2c(-c3ccccc3)cc(=O)oc2c1,-,-,-,-,-,20272
c1coc(C2=NC(c3ccco3)C(c3ccco3)N2)c1 (stereo unspecified),-,-,-,49,-,-
O=C(COc1ccc(Br)cc1)Nc1ccccc1N1CCCC1,-,-,-,-,-,-
CCOc1cc(S(=O)(=O)NCc2ccncc2)c(C)cc1C,-,-,-,-,-,-
c1cncc(-c2nc3ccccc3[nH]2)c1,-,-,-,-,-,-
Cc1nc(N2CCC(C)CC2)c2c(C)c(C(=O)Nc3cccc(C(F)(F)F)c3)sc2n1,-,-,-,-,-,-
O=c1cc(-c2cc3ccccc3o2)c2cc(O)ccc2o1,-,-,-,-,-,-
CC1(C(=O)NS(=O)(=O)c2cccs2)CCN1C(=O)c1ccccc1CCc1ccccc1 (stereo unspecified),-,-,-,-,-,-
CC(C)CCNC(=O)C(=O)NCCC1=CCCCC1,-,-,-,-,-,-
O=C(CN1CCC(NC(=O)c2ccccc2Cl)CC1)NCc1ccco1,-,-,-,-,-,-
CCN(CC)C(=O)Cn1cnc2sc(C(=O)NCCCN3CCOCC3)c(C)c2c1=O,-,-,-,-,-,-
SMILES,BoNT-F LC inh,Anthrax LF prot,GDH-TPI inh,Mtb FBA inh,BoNT A protease,Autofluor counter
CN1CCN(Cc2cccc(Oc3ccccc3)c2)CC1,-,-,-,-,-,-
NC(=O)C1CCN(C(=O)c2ccc(NS(=O)(=O)/C=C/c3ccccc3)cc2)CC1,-,-,-,-,-,-
O=C(c1cc2ccccc2c(=O)o1)N1CCCCCC1,-,-,-,-,-,-
COC(=O)C1=C(C)N(Cc2cccnc2)C(=O)C1,-,-,-,-,-,22058
CN(C(=O)c1cccc(Br)c1)C1CCS(=O)(=O)C1 (stereo unspecified),-,-,-,-,-,-
COc1ccc(/C=C(\C#N)C(=O)Nc2cccnc2)cc1,-,-,32.1,-,-,-
c1ccc(Cc2nnc3sc(-c4ccc5c(c4)OCO5)nn23)cc1,-,-,-,-,-,-
COC(=O)N/N=C/c1cc(C)n(-c2ccc(Br)cc2)c1C,?,31,-,-,-,-
COc1ccc(OC)c(-c2cc(C(=O)N3CCCc4ccccc43)no2)c1,-,-,34,-,-,-
O=C(O)/C=C/C(=O)N1CCN(C(c2ccccc2)c2ccccc2)CC1,-,-,-,-,-,-
O=C1c2ccccc2C(=O)N1CCC(=O)N1CCc2ccccc21,-,-,-,-,-,22459
O=C1C2CCCN2C(=O)N1CCCN1CCN(c2ccc([N+](=O)[O-])cc2)CC1 (stereo unspecified),46.5,-,-,-,-,-
O=[N+]([O-])c1ccc(-c2c[nH]c(=S)[nH]2)cc1,-,-,-,-,-,?
Cn1c(CN2CCCCC2)nc2cc(NC(=O)c3ccc(F)cc3)ccc21,-,-,-,-,-,-
CCCOc1ccc(/C=C/C(=O)Nc2ccc([N+](=O)[O-])cc2C)cc1OC,-,-,-,-,?,22086
CCCn1c(SCC(N)=O)nc2c(c1=O)C1(CCCC1)Cc1ccccc1-2,-,-,-,-,-,-
CC1S/C(=N/N=C/c2cccs2)NC1=O (stereo unspecified),-,-,42.3,-,-,-
CC1(C)Oc2cc3oc(-c4cc(O)cc(O)c4)cc3cc2CC1O (stereo unspecified),-,-,-,89,-,-
COc1cc(C#N)c(NC(=O)CN2CCC(C(N)=O)CC2)cc1OC,-,-,-,-,-,-
COc1ccc(N2C(=O)CN(Cc3ccc(OC)c(OC)c3)C2=S)cc1,-,-,-,-,-,-
Cc1ccc(C(O)c2nc3ccccc3n2C(C)C)cc1 (stereo unspecified),-,-,-,-,-,-
NNC(=O)[C@H](Cc1ccccc1)NC(=O)NCCc1ccccc1,-,-,-,-,-,-
Cc1cc(/C=N/NC(=O)c2cccs2)c(C)n1-c1ccccc1,-,-,33,-,-,-
CCN(CC)S(=O)(=O)c1cc(C(=O)OC)ccc1Cl,-,-,-,-,-,20925
CC1SC(C)C(=O)N(CC(=O)Nc2ccc([N+](=O)[O-])cc2)C1=O (stereo unspecified),-,-,-,-,-,-
SMILES,BoNT-F LC inh,Anthrax LF prot,GDH-TPI inh,Mtb FBA inh,BoNT A protease,Autofluor counter
O=C(NC1CC1)c1cccc2c1C(=O)c1ccc(N3CCC(Cc4ccccc4)CC3)cc1S2(=O)=O,-,-,-,-,-,-
CCOc1ccc(S(=O)(=O)N2CCOCC2)cc1NC(=O)CN1C(=O)NC(CC)(c2ccccc2)C1=O (stereo unspecified),-,-,-,-,-,-
CCSc1nnc(NC(=O)C(C(F)(F)F)C(F)(F)F)s1,-,-,-,-,-,23475
Cc1c(CC(=O)N2CCC(O)CC2)c(=O)oc2cc3c(cc12)CCC1(CCCCC1)O3,-,-,-,180.8,-,-
O=C(Nc1ccc(Cl)cc1)NC1CCCCNC1=O (stereo unspecified),-,-,-,-,-,-
COc1ccc(-c2cc(C(=O)N3CCCCCC3)c3ccccc3n2)cc1,-,-,-,150.0,-,-
COc1ccc(N2CCN(C(c3cccs3)C(C)NS(=O)(=O)c3ccccc3)CC2)cc1 (stereo unspecified),-,-,-,-,-,16688
